Platelet DG rel: modulates dense granule release in human platelets; human platelet-rich plasma, SFLLRN dense granule ATP release, luminescence; inhibition, %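 (compounds screened at 7.5 µM in platelet-rich plasma)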; actives 0.22% (n = 300,000); AID 1663;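 active = mean replicate score, as percent of positive control, at or above 50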
VLA-4 inh: inhibition in a human VLA-4 binding assay. P13612. VLA-4 expressing cells, ligand binding flow cytometry. inhibition, % (about 7 µM as worked out from the volumes in the protocol). actives 0.2% (n = 330,000); in the data active = inhibition above about 50%
ABCB6 inh MLPCN: blocks the human ABCB6 transporter; Q9NP58; K562-ABCB6 porphyrin accumulation, flow cytometry, 1 h; active compounds read low; fluorescence ratio to DMSO, % at 10 µM; actives 0.19% (n = 360,000); AID 602162;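 active = fluorescence ratio to DMSO below 75%, the collection mean minus 3 SD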;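 also: signal is porphyrin accumulated inside mitochondria; lower ratio means ABCB6 inhibition with less porphyrin fluorescence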
Target sequence (Q9NP58 whole entry, looked up): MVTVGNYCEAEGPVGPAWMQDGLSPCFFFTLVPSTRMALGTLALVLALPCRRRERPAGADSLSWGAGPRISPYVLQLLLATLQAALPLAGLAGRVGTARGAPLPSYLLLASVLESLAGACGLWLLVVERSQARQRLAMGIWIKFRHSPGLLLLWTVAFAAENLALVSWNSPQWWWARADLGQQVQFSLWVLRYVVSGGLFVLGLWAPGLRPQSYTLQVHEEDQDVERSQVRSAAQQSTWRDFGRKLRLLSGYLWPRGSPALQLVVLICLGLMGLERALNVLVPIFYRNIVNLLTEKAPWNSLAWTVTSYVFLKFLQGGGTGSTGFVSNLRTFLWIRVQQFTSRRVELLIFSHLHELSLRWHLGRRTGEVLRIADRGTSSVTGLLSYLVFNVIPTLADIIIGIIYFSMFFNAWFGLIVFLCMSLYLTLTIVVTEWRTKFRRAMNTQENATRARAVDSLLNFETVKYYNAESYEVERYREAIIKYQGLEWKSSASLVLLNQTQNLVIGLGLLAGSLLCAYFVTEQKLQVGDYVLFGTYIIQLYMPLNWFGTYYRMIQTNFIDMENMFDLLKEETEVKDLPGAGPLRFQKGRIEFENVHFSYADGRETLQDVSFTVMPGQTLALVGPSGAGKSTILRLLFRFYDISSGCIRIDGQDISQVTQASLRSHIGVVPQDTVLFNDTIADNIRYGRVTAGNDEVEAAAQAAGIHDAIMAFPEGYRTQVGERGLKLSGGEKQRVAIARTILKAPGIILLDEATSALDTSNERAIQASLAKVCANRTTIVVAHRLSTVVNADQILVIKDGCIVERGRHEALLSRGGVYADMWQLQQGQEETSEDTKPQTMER
Yeast superoxide: caloric restriction mimetics inhibiting age-related superoxide in yeast; S. cerevisiae aged cells, superoxide DHE fluorescence; active compounds read low; superoxide response (% of plate mean), % at 10 µM; actives 0.18% (n = 330,000);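 active = superoxide response under a set limit, about three screen SD below normal, cut at about 65% in these data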;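 also: yeast aged for seven days with compound at 30 °C before DHE staining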
SKN-1 block: C. elegans SKN-1 inhibition | C. elegans VP596 Pgst-4::GFP/RFP ratio, acrylamide-induced, 24 h | inhibition, % at 21.8 µM | actives 0.49% (n = 360,000);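 active = interference check ratio from 0.5 to 1.5 plus GFP to RFP signal ratio inhibition reaching or exceeding a fixed threshold, cut at about 30% in these data, passing the limit was not always enough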
ABCB6 inh CP1: blocks the human ABCB6 transporter. 700 tested, under 10 active. K562-ABCB6 porphyrin accumulation, flow cytometry, 1 h; active compounds read low. shares compounds with ABCB6 inh MLPCN. AID 602430. ratio response (% of DMSO), % at 10 µM;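 active = repeat-averaged ratio response below 75% of DMSO, the collection mean minus 3 SD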;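 also: median porphyrin fluorescence at 575 nm with 488 nm excitation from mitochondria; lower ratio means less porphyrin signal so ABCB6 inhibition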
K562 vector FC: counter-screen for ABCB6 inhibitors: effect in vector-only K562 cells. shares compounds with ABCB6 inh MLPCN. K562 empty-vector cells, flow cytometry fluorescence, 1 h. percent response (fluorescence), % at 100 µM. 25 tested, under 10 active. AID 624484;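 active = compounds whose half-maximal effective concentration is below 100 µM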
Of the large screens only hits and unclear results are named; the others gave an inactive call (follow-up assays come after a bar, where shown). Most compounds without a hit are left out; they make up all but 1.2% or so of the library.

COc1ncnc2c1ncn2CCCNCc1ccccn1	none (no result: Platelet DG rel, VLA-4 inh, Yeast superoxide)
O=C(NCc1ccccc1)c1cc(-c2cccs2)on1	ABCB6 inh MLPCN 62 | ABCB6 inh CP1 inactive
C[C@H](NC(=O)[C@@H]1CCCN1C(=O)[C@@H]1CCCN1C(=O)c1cccc(Cl)c1)c1ccccc1	none (no result: Platelet DG rel, VLA-4 inh, Yeast superoxide)
C[C@]12C=CC(=O)C=C1CC[C@H]1[C@@H]3C[C@@H](O)[C@](O)(C(=O)CO)[C@@]3(C)C[C@H](O)[C@@]12F	none
COc1ccc(CCCNC(=O)C2(C)Cc3c(-c4ccc(C(N)=O)cc4)ccnc3O2)cc1 (stereo unspecified)	ABCB6 inh MLPCN 71 (no result: Platelet DG rel, VLA-4 inh, Yeast superoxide) | ABCB6 inh CP1 inactive
COC(=O)C1CCN(C(=O)Cc2ccccc2OC)CC1	ABCB6 inh MLPCN 72 | ABCB6 inh CP1 inactive
COc1ccc(NC(=O)c2nc(S(=O)(=O)Cc3cccc(C)c3)ncc2Cl)c(OC)c1	none | K562 vector FC inactive
CC(=O)c1cccc(NC(=O)CN2C(=O)NC3(CCCCCCC3)C2=O)c1	ABCB6 inh MLPCN 61 | ABCB6 inh CP1 inactive
O=C(Nc1ccc(Nc2ccccc2)cc1)Nc1ccccc1Cl	ABCB6 inh MLPCN 10 | ABCB6 inh CP1 inactive
Nc1sc(-c2ccccc2)cc1C(=O)N1CCN(c2ccccc2)CC1	none (no result: Platelet DG rel, VLA-4 inh, ABCB6 inh MLPCN, Yeast superoxide)
CN1/C(=C\C=C2/SC(=S)N(CC(=O)O)C2=O)C(C)(C)c2ccccc21	none
Cc1cccc(C)c1NC(=O)C(c1ccnc2ccccc12)N1CCN(CCN(C)C)CC1 (stereo unspecified)	none (no result: Platelet DG rel, VLA-4 inh, ABCB6 inh MLPCN, Yeast superoxide)
COc1ccc(NC(=O)CN2CCCCCC2)cc1OC	ABCB6 inh MLPCN 73 | ABCB6 inh CP1 inactive
Cc1ccc(-n2nc3c(c2NC(=O)C2CCCC2)CS(=O)(=O)C3)cc1	ABCB6 inh MLPCN 10 | ABCB6 inh CP1 inactive
Cc1ccc(C(=O)n2c3ccccc3c3ccccc32)cc1	none
O=C(c1cc(-c2ccncc2)nc2ccccc12)N1CCN(c2ccccn2)CC1	ABCB6 inh MLPCN 69 | ABCB6 inh CP1 inactive
O=C(CN1CCCCC1)Nc1cccc(Br)c1	ABCB6 inh MLPCN 69 | ABCB6 inh CP1 inactive
CCc1nc2c(OCC(=O)C(C)(C)C)cccn2c1N(C)C(=O)COc1ccccc1	none (no result: Platelet DG rel, VLA-4 inh, Yeast superoxide)
Cc1ccc(C)c(Cn2nnc3c(=O)[nH]c(C4CCN(C(=O)c5ccco5)CC4)nc32)c1	none | ABCB6 inh CP1 inactive
COCCNC(=O)C1CCCN(C(=O)COCc2ccccc2)CC1 (stereo unspecified)	none (no result: Platelet DG rel, VLA-4 inh, Yeast superoxide)
COC(=O)c1ccc(-c2ccc(F)cc2)nc1C	ABCB6 inh MLPCN 63 | ABCB6 inh CP1 inactive
O=C(c1ccco1)N1CCC(c2nc3c(nnn3Cc3ccccc3Cl)c(=O)[nH]2)CC1	none | ABCB6 inh CP1 inactive
O=C(Nc1cccc(Oc2ccccc2)c1)C1Cc2c(-c3ccccc3)ccnc2O1 (stereo unspecified)	none (no result: Platelet DG rel, VLA-4 inh, Yeast superoxide) | ABCB6 inh CP1 inactive
CCOc1ccc(-c2cncc3nccn23)cc1	ABCB6 inh MLPCN 65 (no result: Platelet DG rel, VLA-4 inh, Yeast superoxide) | ABCB6 inh CP1 inactive
Clc1ccccc1-c1nnc2sc(C3COc4ccccc4O3)nn12 (stereo unspecified)	ABCB6 inh MLPCN 44 (no result: Platelet DG rel) | ABCB6 inh CP1 inactive
Cc1ccc2nc(-c3ccc(NC(=S)NC(=O)C(C)C)cc3)sc2c1	none
O=C(O)C(Cc1ccc(Cl)cc1)NS(=O)(=O)c1ccc(Cl)cc1 (stereo unspecified)	ABCB6 inh MLPCN 49 | ABCB6 inh CP1 inactive
O=C(COC(=O)C1CCN(S(=O)(=O)c2cccs2)CC1)c1ccccc1	none
Nc1ncnc2c1ncn2[C@@H]1O[C@H](C(=O)N(CCC2=CCCCC2)CC2CC2)[C@@H](O)[C@H]1O	none (no result: Platelet DG rel, VLA-4 inh, Yeast superoxide)
O=[N+]([O-])c1cccc(COc2ncnc3cc([N+](=O)[O-])ccc23)c1	ABCB6 inh MLPCN 10 | ABCB6 inh CP1 inactive
COc1ccc(S(=O)(=O)NC(=O)C2(C)CCN2C(=O)Cc2ccccc2Cl)cc1 (stereo unspecified)	none (no result: Platelet DG rel, VLA-4 inh, Yeast superoxide) | ABCB6 inh CP1 inactive
O=C(NCCO)c1cccc2c1-c1ccccc1C2=O	none
CCN1CCN(S(=O)(=O)c2ccc(OC)c(Br)c2)CC1	ABCB6 inh MLPCN 74 | ABCB6 inh CP1 inactive
CCNC(=O)C1(C)CCCN(C(=O)c2cc3ccccc3s2)C1 (stereo unspecified)	none (no result: Platelet DG rel, VLA-4 inh, Yeast superoxide)
CC1CCc2c(C(=O)Nc3ccccn3)csc2C1 (stereo unspecified)	none
COc1ccc(OC)c(NC(=O)c2nc(S(=O)(=O)Cc3ccccc3)ncc2Cl)c1	none | K562 vector FC inactive
O=C(Nc1cccnc1)c1cc(-c2cccc(Cl)c2)on1	none
CCOC(=O)c1nc2sc3c(c2c(=O)[nH]1)CCC(C)C3 (stereo unspecified)	none
Cc1c(C#N)c(NC(=O)C(C)C)n(Cc2ccccc2)c1C	ABCB6 inh MLPCN 74 | ABCB6 inh CP1 inactive
C[C@H](NS(=O)(=O)c1ccc(Cl)cc1)C(=O)OCC(=O)NCCc1ccc(S(N)(=O)=O)cc1	none (no result: Platelet DG rel, VLA-4 inh, Yeast superoxide)
O=C(c1cc(-c2ccccc2)nc2ccccc12)N1CCN(c2ccccn2)CC1	none
CC(C)[C@H](NC(=O)N1c2ccccc2NC(=O)[C@@H]1C(C)C)C(=O)N[C@@H](C(=O)O)c1ccccc1	none
CCC(C)[C@H](NC(=O)Nc1ccc(S(N)(=O)=O)cc1)C(=O)O (stereo partly specified)	none
CC(=O)Nc1ccc(NC(=O)[C@H](C)NC(=O)c2ccco2)cc1	ABCB6 inh MLPCN 64 | ABCB6 inh CP1 inactive
O=c1cc(CO)oc(CN2CCN(c3ccccc3)CC2)c1O	ABCB6 inh MLPCN 73 (no result: Platelet DG rel) | ABCB6 inh CP1 inactive
C=CCNC(=O)NC(=O)Cn1c(=O)c2c(ncn2CC)n(Cc2ccccc2)c1=O	none
Cc1nn(-c2ccccc2)c(N)c1Sc1ccccc1[N+](=O)[O-]	ABCB6 inh MLPCN 46 | ABCB6 inh CP1 inactive
Cc1ccc(OCC(O)CNC(=O)c2ccccc2C(=O)O)cc1 (stereo unspecified)	ABCB6 inh MLPCN 71 (no result: Platelet DG rel) | ABCB6 inh CP1 inactive
Nc1nc(SCc2c(F)cccc2Cl)[nH]c(=O)c1-c1ccccc1	ABCB6 inh MLPCN 50 | ABCB6 inh CP1 inactive
O=C(OCC(=O)N1CCN(c2ccccc2)CC1)c1ccc2ccccc2n1	ABCB6 inh MLPCN 74 | ABCB6 inh CP1 inactive
O=C(Nc1c2c(nn1-c1ccc(Cl)cc1)CS(=O)(=O)C2)C1CC1	none
O=C(NCc1c(Cl)cccc1Cl)c1[nH]c(C(F)(F)F)nc1-c1ccccc1	none (no result: Platelet DG rel, VLA-4 inh, Yeast superoxide)
Cc1ccc(N2C(=O)C(CN3CCCC3)C2c2ccccc2)cc1 (stereo unspecified)	ABCB6 inh MLPCN 73 | ABCB6 inh CP1 inactive
CS(=O)(=O)N1CCCCC1c1cc(C(=O)NCc2ccc(Cl)c(Cl)c2)no1 (stereo unspecified)	none (no result: Platelet DG rel, VLA-4 inh, Yeast superoxide)
COc1ccc(OC)c(S(=O)(=O)NC(=O)C2(C)CCN2C(=O)Cc2ccccc2Cl)c1 (stereo unspecified)	none (no result: Platelet DG rel, VLA-4 inh, Yeast superoxide) | ABCB6 inh CP1 inactive
